5 compounds from PubChem BioAssay (NCATS) can be followed below.

The structures appear in SMILES notation. Records with an inconclusive call do not appear. The source made the active and inactive calls. Calls follow the shape of the dose curve; as a rule, active = well fitted curve in the direction sought with a large enough effect; inconclusive = small, poorly fitted or top-dose-only effect, or another doubt; inactive = no such curve, though single readings can be large; an effect the other way counts as inactive or inconclusive.

Experiment [1] in a line: Quantitative High-Throughput drug screen in 47 multiple myeloma cell lines against the NCATS MIPE library collection: Karpas620_DSMZ cell viability assay (AID 1918959). Also: nearly all actives have a fitted effect of over 30% in size. Also: potency is read from the fitted curve at half-maximal effect. The method, boiled down: (§1)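 qHTS of the MIPE 4.0 collection: 500 myeloma cells/well, 48 h drug exposure at 37C in 5% CO2, then CellTiter-Glo for 5 min at room temperature before luminescence reading.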
The nature of experiment [2]: Quantitative High-Throughput drug screen in 47 multiple myeloma cell lines against the NCATS MIPE library collection: KMM1_JCRB cell viability assay (AID 1918960). Also: nearly all actives have a fitted effect of over 30% in size. Also: potency is read from the fitted curve at half-maximal effect. The gist of the method:
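Viability screen: myeloma cells (500/well) incubated 48 h at 37 °C, humidified 5% CO2, with pinned library compounds; CellTiter-Glo added, luminescence read; DMSO wells set 100%, medium-only wells 0%.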

Experiment [3] in a line: Quantitative High-Throughput drug screen in 47 multiple myeloma cell lines against the NCATS MIPE library collection: KHM11_PLB cell viability assay (AID 1918962). Also: potency is read from the fitted curve at half-maximal effect; nearly all actives have a fitted effect of over 35% in size. The method, boiled down: as §1
Experiment [4] in a line: Quantitative High-Throughput drug screen in 47 multiple myeloma cell lines against the NCATS MIPE library collection: JIM3_ECACC cell viability assay (AID 1918963; also: nearly all actives have a fitted effect of over 35% in size; also: potency is read from the fitted curve at half-maximal effect). The method, boiled down:
as §1

A short description of experiment [5]: Quantitative High-Throughput drug screen in 47 multiple myeloma cell lines against the NCATS MIPE library collection: JIM1_ECACC cell viability assay (AID 1918964; also: potency is read from the fitted curve at half-maximal effect). The gist of the method:
(§2)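 Relative luminescence from CellTiter-Glo served as the viability signal, referenced to DMSO-treated (100%) and cell-free medium (0%) controls. Treatment lasted 48 hours at 37C with 500 cells per well.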

A short description of experiment [6]: Quantitative High-Throughput drug screen in 47 multiple myeloma cell lines against the NCATS MIPE library collection: INA6_PLB cell viability assay (AID 1918965; also: potency is read from the fitted curve at half-maximal effect; nearly all actives have a fitted effect of over 55% in size). The gist of the method: (§3)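 Luminescent ATP measurement with CellTiter-Glo gives viability, scaled between DMSO-only wells (100%) and media-only wells (0%). Cells, 500 per well, faced library compounds for 48 hours at 37C.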

Experiment [7] in a line: Quantitative High-Throughput drug screen in 47 multiple myeloma cell lines against the NCATS MIPE library collection: JJN3_DSMZ cell viability assay (AID 1918966; also: nearly all actives have a fitted effect of over 50% in size; also: potency is read from the fitted curve at half-maximal effect). The gist of the method:
as §2

The nature of experiment [8]: Quantitative High-Throughput drug screen in 47 multiple myeloma cell lines against the NCATS MIPE library collection: H1112_PLB cell viability assay (AID 1918967; also: nearly all actives have a fitted effect of over 30% in size; also: potency is read from the fitted curve at half-maximal effect). The gist of the method: as §2
Experiment [9] can be described thus: Quantitative High-Throughput drug screen in 47 multiple myeloma cell lines against the NCATS MIPE library collection: Karpas25_ECACC cell viability assay (AID 1918968; also: potency is read from the fitted curve at half-maximal effect; nearly all actives have a fitted effect of over 35% in size). The gist of the method: as §2
The nature of experiment [10]: Quantitative High-Throughput drug screen in 47 multiple myeloma cell lines against the NCATS MIPE library collection: KMS27_JCRB cell viability assay (AID 1918970). Also: nearly all actives have a fitted effect of over 30% in size. Also: potency is read from the fitted curve at half-maximal effect. Particulars: KMS27 myeloma cells, CellTiter-Glo ATP viability, 48 h; viability (% of DMSO): at 45.8 µM (top of the series). The gist of the method:
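Each line is seeded at 500 cells per well and treated with library compounds for 48 hours under 37 °C, 5% CO2. CellTiter-Glo is then added for 5 min at room temperature before median relative luminescence is recorded.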

Experiment [11] is described as follows: Quantitative High-Throughput drug screen in 47 multiple myeloma cell lines against the NCATS MIPE library collection: KMS12BM_JCRB cell viability assay (AID 1918971). Also: nearly all actives have a fitted effect of over 35% in size. Also: potency is read from the fitted curve at half-maximal effect. The gist of the method: (§4)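 Steps: seed 500 cells per well; pin-transfer MIPE 4.0 library; incubate 48 h at 37C, 5% CO2, humidified; add CellTiter-Glo, 5 min room temperature; read luminescence.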

Experiment [12] is described as follows: Quantitative High-Throughput drug screen in 47 multiple myeloma cell lines against the NCATS MIPE library collection: KMS12PE_JCRB cell viability assay (AID 1918972). The method, boiled down: as §3
A short description of experiment [13]: Quantitative High-Throughput drug screen in 47 multiple myeloma cell lines against the NCATS MIPE library collection: KMS20_JCRB cell viability assay (AID 1918973). Also: potency is read from the fitted curve at half-maximal effect; nearly all actives have a fitted effect of over 45% in size. The gist of the method:
as §2

Experiment [14] in a line: Quantitative High-Throughput drug screen in 47 multiple myeloma cell lines against the NCATS MIPE library collection: KMS26_JCRB cell viability assay (AID 1918975). Also: nearly all actives have a fitted effect of over 45% in size. Also: potency is read from the fitted curve at half-maximal effect. The method, boiled down: as §4
Experiment [15] in a line: Quantitative High-Throughput drug screen in 47 multiple myeloma cell lines against the NCATS MIPE library collection: MMM1_PLB cell viability assay (AID 1918976). The gist of the method: (§5)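 qHTS format: cells plated (500/well), pin-dosed with MIPE 4.0 compounds, kept 48 h at 37 °C. Readout was CellTiter-Glo luminescence, median RLU.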
Experiment [16] in a line: Quantitative High-Throughput drug screen in 47 multiple myeloma cell lines against the NCATS MIPE library collection: MOLP8_DSMZ cell viability assay (AID 1918977). Also: potency is read from the fitted curve at half-maximal effect; nearly all actives have a fitted effect of over 45% in size. The method, boiled down:
as §5

The nature of experiment [17]: Quantitative High-Throughput drug screen in 47 multiple myeloma cell lines against the NCATS MIPE library collection: OCIMY1_PLB cell viability assay (AID 1918979). Also: nearly all actives have a fitted effect of over 35% in size. Also: potency is read from the fitted curve at half-maximal effect. The method, boiled down: as §5
Experiment [18] is described as follows: Quantitative High-Throughput drug screen in 47 multiple myeloma cell lines against the NCATS MIPE library collection: NCIH929_DSMZ cell viability assay (AID 1918978). Also: nearly all actives have a fitted effect of over 35% in size. Also: potency is read from the fitted curve at half-maximal effect. The gist of the method:
as §5

Experiment [19] in a line: Quantitative High-Throughput drug screen in 47 multiple myeloma cell lines against the NCATS MIPE library collection: Karpas417_ECACC cell viability assay (AID 1918961). Conditions: Karpas417 myeloma viability, CellTiter-Glo ATP luminescence, 48 h; viability (% of DMSO): at 45.8 µM (top of the series). The gist of the method:
as §3
For orientation: Cellular ATP, detected with luciferase, serves as a proxy for viable cell number.

Regarding `COC[C@H](NC(=O)c1cnc(C)s1)C(=O)N[C@@H](COC)C(=O)N[C@@H](Cc1ccccc1)C(=O)[C@@]1(C)CO1`, the Potency in experiment [1] is 0.0469 µM (active); in experiment [2], 0.0332 µM (active); in [3], 0.0662 µM (active); in [4] it was 0.296 µM (active); in experiment [5], 0.059 µM (active); in [6], 0.0743 µM (active). Moreover, the Potency is 0.0935 µM (active) in experiment [7]; 0.0935 µM (active) in experiment [8]; 0.0743 µM (active) in [9]; 0.0743 µM (active) in experiment [10]; 0.0935 µM (active) in experiment [11]; 0.0372 µM (active) in [12]. For the same compound, the Potency was 0.132 µM (active) in experiment [13]; 0.148 µM (active) in experiment [14]; 1.05 µM (active) in experiment [15]; 0.0469 µM (active) in experiment [16]; 0.0418 µM (active) in [17].
`CN(C)CCN1C(=O)c2cccc3cc(N)cc(c23)C1=O`: the Potency in experiment [1] is 26.4 µM (active); in experiment [2], 18.7 µM (active); in [3], 7.43 µM (active); in [4] it was 14.8 µM (active); in experiment [5], 18.7 µM (active); in experiment [6], 3.32 µM (active). In addition, the Potency in experiment [8] was 18.7 µM (active); in [9], 18.7 µM (active); in [11], 5.26 µM (active); in [12], 18.7 µM (active); in [14] it was 20.9 µM (active); in experiment [15] it was 11.8 µM (active). In addition, the Potency in [16] is 23.5 µM (active); in experiment [18], 8.33 µM (active); in [17], 23.5 µM (active).
On to `CN(C)c1ccc2cc(C(=O)N[C@@H](CCCN=C(N)CCl)C(=O)NCc3ccccc3)ccc2c1`, for which the Potency was 5.9 µM (active) in experiment [1]; 1.32 µM (active) in experiment [2]; 16.6 µM (active) in [3]; 11.8 µM (active) in experiment [4]; 3.72 µM (active) in experiment [5]; 9.35 µM (active) in [6]. Also, the Potency is 1.05 µM (active) in experiment [7]; 20.9 µM (active) in [8]; 13.2 µM (active) in experiment [9]; 1.48 µM (active) in experiment [10]; 11.8 µM (active) in experiment [11]; 7.43 µM (active) in experiment [12]. The Potency was 8.33 µM (active) in [13]; 6.62 µM (active) in experiment [14]; 18.7 µM (active) in [15]; 9.35 µM (active) in [16]; 16.6 µM (active) in experiment [18].
Regarding `NC(=O)c1ncn([C@@H]2O[C@H](CO)[C@@H](O)[C@@H]2O)c1N`, the Potency entry in experiment [1], in experiment [2], in [19], in experiment [4], in experiment [7] and in experiment [8] was “inactive” throughout. For the same compound, the Potency entry in [10], in [11], in [14], in [18] and in experiment [17] was “inactive” each time. Besides, the Potency in experiment [15] was 2.64 µM (active).
On to `O=C1NCCc2[nH]c(-c3ccncc3)cc21`, for which the Potency in [1] was 2.35 µM (active); in [2] it was 1.05 µM (active); in experiment [3] it was 2.09 µM (active); in experiment [4] it was 7.43 µM (active); in [5], 0.662 µM (active); in [6], 1.32 µM (active). The Potency was 2.09 µM (active) in experiment [7]; 2.96 µM (active) in [9]; 1.32 µM (active) in experiment [10]; 3.72 µM (active) in experiment [11]; 6.62 µM (active) in [12]; 2.64 µM (active) in experiment [13]. For the same compound, the Potency in experiment [14] was 3.32 µM (active); in experiment [15] it was 16.6 µM (active); in experiment [16], 1.66 µM (active); in experiment [18], 2.64 µM (active).
